In PubChem BioAssay (NCI):
Several values for one entry are separate records, joined by “and”; a condition that tells them apart may be missing. Identical values can stand only once. This is part of a sample that, as a whole, favours compounds with a hit. Of some 83,000 tested, about 20% had one in any assay.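 A percent growth of 40 corresponds to 60% growth inhibition; 0 means no net growth; -100 means all cells died. Active threshold: below 10.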 Activity calls are given as the source filed them.

Tests used:
Assay in all cases: NCI-60 one-dose screen, 48 h (100 = growth as untreated, 0 = no growth, -100 = all killed)
Conditions in all cases: 10 µM unless noted
[1] = system: HCT-15 colon
[2] = system: HT29 colon
[3] = system: SNB-19 CNS
[4] = system: U251 CNS
[5] = system: PC-3 prostate
[6] = system: SK-MEL-5 melanoma
[7] = system: LOX IMVI melanoma
[8] = system: SK-MEL-28 melanoma
[9] = system: UACC-62 melanoma
[10] = system: SNB-75 CNS

Measured: growth

NC1=NC2(CCCC2)N(c2ccc(S(=O)(=O)Nc3nccs3)cc2)C(N)=N1
inactive: [1] 100% | [2] 109% | [3] 100% | [4] 104% | [5] 102% | [6] 100% | [7] 99% | [8] 105%

O=c1[nH][nH]c(-c2ccc(F)cc2)c1-c1nc2ccccc2s1
inactive: [1] 85% | [2] 110% | [3] 80.5% | [4] 98.8% | [5] 90.3% | [6] 98.8% | [9] 81.8% | [7] 93.1% | [8] 97.7%

CC(=C(c1ccc(OCCN2CCCC2)cc1)c1ccc(OCCN2CCCC2)cc1)c1ccc(Cl)cc1
active: [1] -73% | [2] -59.2% | [3] -48.8% | [4] -75.1% | [5] -26.9% | [6] -94.9% | [9] -64.7% | [7] -86.5% | [8] -82.5%

O=[N+]([O-])c1ccc(NC(=S)NNC(=S)Nc2ccc(F)cc2)cc1
inactive: [1] 61.7% | [2] 98% | [3] 94.4% | [4] 90.5% | [5] 76.5% | [6] 89.9% | [9] 58.8% | [7] 72.3% | [8] 98.4%

C#C[C@]1(O)CC[C@H]2[C@@H]3CC=C4c5sc(N6CCN(C)CC6)nc5CC[C@]4(C)[C@H]3CC[C@@]21C
active: [1] 8.12% | [2] 5.26%
inactive: [3] 63.3% | [4] 21.8% | [5] 22.4% | [6] 38.5% | [9] 51.2% | [7] 25.6% | [8] 31%

CC(=C(c1ccc(OCCCN(C)C)cc1)c1ccc(OCCCN(C)C)cc1)c1ccc(Cl)cc1
inactive: [1] 41.6% | [2] 45.7% | [3] 92.9% | [4] 92.1% | [5] 87.5% | [6] 98.5% | [9] 101% | [7] 76.6% | [8] 99.2%

O=C(/C=C/c1ccccc1)c1cccc(O)c1
inactive: [1] 89.3% | [2] 110% | [3] 96.1% | [4] 91.2% | [5] 94.2% | [6] 96.9% | [9] 81.1% | [7] 66.1% | [8] 104%

COc1cc2c3c(cc4c5c(ccc4c3c1OC)OCO5)N(CCN(C)C)C2=O
active: [1] -6.74% | [2] -9.31% | [3] 1.56% | [4] -2.59% | [5] 6.59% | [6] -90.1% | [9] -64% | [7] -82.6% | [8] -86.6%

N#Cc1c(-c2cccs2)cc(-c2cnccn2)nc1SCC(=O)N/N=C/c1cccs1
active: [7] 7.29%
inactive: [1] 62.8% | [2] 30.9% | [3] 47.7% | [4] 19.5% | [5] 53.6% | [6] 20.5% | [9] 55.6% | [8] 27.5%

Cn1c(SCC(=O)c2ccc(F)cc2)nc2ccccc2c1=O
inactive: [1] 104% | [2] 101% | [3] 96.9% | [4] 95.3% | [5] 94.8% | [6] 91.6% | [9] 82.2% | [7] 96.3% | [8] 105%

NC(=O)c1c(NC(=O)c2ccc(C(F)(F)F)cc2)sc2c1CCC(=O)C2
inactive: [3] 16.3%
active: [1] -21.2% | [2] 0.0943% | [4] 7.99% | [5] -6.96% | [6] -27.2% | [9] -24.9% | [7] -37.2% | [8] 4.03%

CC1=C(C)C(=O)C(Nc2ccc(C)cc2)=C(Br)C1=O
inactive: [1] 95.9% | [2] 108% | [3] 101% | [4] 104% | [6] 94% | [9] 92.2% | [7] 29.9% | [8] 112%

Cc1ccc(/C=N/Nc2nc(Nc3ccccc3)nc(Nc3ccc(S(N)(=O)=O)cc3)n2)cc1
inactive: [1] 53.5% | [2] 54.8% | [3] 77.6% | [4] 62.6% | [5] 66.8% | [6] 76% | [9] 91.3% | [7] 54.9% | [8] 75.7%

Cn1c(SCC(=O)c2ccco2)nc2ccccc2c1=O
inactive: [1] 84.9% | [2] 118% | [3] 102% | [4] 105% | [6] 98.1% | [9] 87% | [7] 95.2% | [8] 108%

CCN(CC)CCOc1ccc(C(=C(C)Cc2ccc(OC)cc2)c2ccc(OCCN(CC)CC)cc2)cc1
active: [1] 7.13% | [2] -4.07% | [4] 9.54% | [7] -80.7% | [8] -82%
inactive: [3] 74.4% | [5] 66.2% | [6] 31.1%

Cc1ccc2c(n1)C(=O)C(Cl)=C(Nc1ccc(C(=O)OC(C)(C)C)cc1)C2=O
active: [1] -43.9% [9.25 µM] | [7] -59.3% [9.25 µM]
inactive: [2] 100% [9.25 µM] | [10] 83.8% [9.25 µM] | [3] 83.8% [9.25 µM] | [4] 83.5% [9.25 µM] | [6] 87.6% [9.25 µM] | [9] 87.1% [9.25 µM] | [8] 82.5% [9.25 µM]

O=C(N/N=C\c1ccc(F)cc1)c1ccc2nc(-c3ccc(Br)cc3)[nH]c2c1
active: [2] -58.9% | [4] -62.1% | [7] -12.3%
inactive: [1] 22.2% | [3] 23.2% | [5] 40.4% | [6] 56.3% | [9] 49.2% | [8] 10.8%

C#CCN(C)CCCOc1ccc(NCc2ccc(C(=O)NO)cc2)cc1Cl
active: [6] 9.67% | [9] -6.34%
inactive: [1] 20% | [2] 16.2% | [10] 10.4% | [3] 35.2% | [4] 20% | [7] 10.6% | [8] 24%

CCCCc1nc2c(N)nc3ccccc3c2n1Cc1cccc(CN)c1
inactive: [1] 55.9% | [2] 17.4% | [3] 63.2% | [4] 38.5% | [5] 53.3% | [6] 55% | [9] 76.3% | [7] 18.1% | [8] 59.4%

COc1cc(-c2nc(-c3ccccc3)[nH]c2-c2ccnc(NCCCNS(=O)(=O)c3ccc(C(F)(F)F)cc3)n2)ccc1Cl
inactive: [1] 14.3% and 22.5% | [2] 43.9% and 17.9% | [3] 57.1% and 54.1% | [4] 40.7% and 39.8% | [5] 15.4% and 20.3% | [6] 22.4% and 52.3% | [9] 56% and 44.9% | [7] 18.1% and 47.6% | [8] 63.1% and 44.4%

CCCCCCNC(=O)Oc1ccc(/C(=C(/C)c2ccc(OC)cc2)c2ccc(OCCN3CCCCCC3)cc2)cc1
inactive: [3] 39.2% | [4] 19.6% | [5] 24.5% | [6] 61.2%
active: [1] -39.1% | [2] -34% | [9] 5.76% | [7] -94.2% | [8] -36.1%

C#C[C@]1(O)CC[C@H]2[C@@H]3CC=C4c5sc(Nc6cc(Cl)ccc6OC)nc5CC[C@]4(C)[C@H]3CC[C@@]21C
active: [5] -9.76% | [6] -43.9% | [9] -3.92% | [7] -71.7% | [8] -59.1%
inactive: [1] 16.3% | [2] 34.9% | [3] 28.3% | [4] 15.3%

FC(F)(F)c1cc(Br)cc(-c2cc(-c3ccc4c(c3)OCCO4)[nH]n2)c1
inactive: [1] 15.7% | [3] 34.3% | [4] 23.1% | [5] 37% | [6] 17.9% | [9] 40.2% | [7] 19% | [8] 68.3%
active: [2] 6.74%

O=C1[C@H]2Cc3c([nH]c4ccccc34)[C@H](c3ccc(Br)cc3)N2C(=O)CN1C1CCN(CC2CCCCC2)CC1
inactive: [1] 38.8% | [2] 11% | [3] 83.3% | [4] 55.9% | [5] 60.2% | [6] 69.6% | [9] 96.7% | [8] 97.6%
active: [7] -69.2%

COc1ccc(Cn2cc(C#N)c(N)c2C(C)=O)cc1
inactive: [1] 98.5% | [2] 112% | [3] 85.8% | [4] 109% | [5] 105% | [6] 100% | [9] 87.1% | [7] 98.6% | [8] 109%

COc1cc2cc(Oc3ccc(NC(=O)c4cc(C(F)(F)F)cc(C(F)(F)F)c4)cc3)c(C)nc2cc1OCCN1CCOCC1
inactive: [1] 47.1% | [2] 63.8% | [3] 87.6% | [4] 55% | [5] 41.7% | [6] 14.6% | [9] 59.3% | [7] 69.6% | [8] 70.8%

CCCCCCOC(=O)c1cc(-c2ccc(F)cc2)nc2ccccc12
inactive: [1] 94.8% | [2] 96.3% | [3] 92.6% | [4] 101% | [6] 99.7% | [9] 79% | [7] 91.3% | [8] 107%
